These results are taken from PubChem BioAssay (NCI).

Compounds without any hit were thinned out: in the full panel of roughly 83,000, 20% have a hit.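 Negative percent growth values reflect cell death: -40 means 40% of the cells present at the start died, and -100 means all died.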 A number with no mark means an inactive call. Calls of active or inactive are those of the source. How the source made its calls: active means growth percent below 10; inactive means the rest.

This experiment relates to K-562 leukemia. Put plainly: NCI-60 one-dose screen, 48 h (100 = growth as untreated, 0 = no growth, -100 = all killed). The note with it: 10 µM unless noted.
As to `COc1cc(C(=O)/C=C/c2c(-c3ccc(F)cc3)nc3sccn23)cc(OC)c1OC`, the growth was 39.1%. In the case of `Nc1nc(N)c2c(n1)NC(c1ccc(F)cc1)C1CCc3ccccc3C1=N2` (configuration not stated) it was 21.4%. In the case of `COc1ccc(-c2cc(-c3ccc(Cl)cc3)nc(NCCCCNc3ccnc4cc(Cl)ccc34)n2)cc1` it was 0.414% (active); in that of `Cc1cc(C)nc(SCC(=O)Nc2cccc(N=Cc3ccccc3O)c2)n1`, 96.2%; in that of `O=C(Nc1ccc(Nc2ccncc2)cc1)c1ccc([N+](=O)[O-])cc1`, 19.5%. In the case of `O=C1COCCN1c1ccc(NCc2cn(Cc3cccc4ccccc34)c3ccccc23)cc1` it was 84.6%; in that of `O=C1/C(=C\c2cccn2Cc2ccccc2)c2ccccc2N1c1c(Cl)cccc1Cl`, 87.6%.

As for `CCCCCN(CCCCC)CCCCCCCCN1CCCc2ccccc21`, the growth is 7.49% (active). In the case of `CC(C)CSc1ncnc2nc[nH]c12` it was 102%. In the case of `CCN(CC)CCCC(C)Nc1ccnc2cc(Cl)c(SCc3ccccc3)cc12` (configuration not stated) it was -51.1% (active). In the case of `O=C(Nc1ccc(C(=O)/C=C/c2ccc(N3CCOCC3)cc2)cc1)Nc1ccc([N+](=O)[O-])cc1` it was 68.6%; in that of `Cc1ccc(-c2cn(C/C=C3\C=CN(S(=O)(=O)c4ccccc4)CC3)nn2)cc1`, 89.5%. As to `CCOc1ccc2sc(NS(=O)(=O)c3ccc(N)cc3)nc2c1`, the growth is 103%. Turning to `O=C(NCCCNC(=O)OCc1ccc2c(Br)cc(Br)c(O)c2n1)OCc1ccc2c(Br)cc(Br)c(O)c2n1`, the growth was 3.3% (active).

In the case of `C=CCc1nc2ccccc2s1`, the growth is 96.9%.

For the molecule `CCN(CC)CCCNCc1cc(-c2ccccc2)nc2ccccc12`, the growth is 24.3%. The result for `C=C(C)[C@@H]1CC[C@]2(C(N)=O)CC[C@]3(C)[C@H](CC[C@@H]4[C@@]5(C)C/C(=C/c6cccnc6)C(=O)C(C)(C)[C@@H]5CC[C@]43C)[C@@H]12` reads 6.74% [100 µM] (active); that for `COC(=O)C(=Cc1ccccc1[N+](=O)[O-])C(=O)OC`, -12% (active).

As for `CCOC(CNC(=O)c1cccc([N+](=O)[O-])c1)OCC`, the growth was 94%. With `Cc1ccc(-c2cc(O)c(-c3ccc(C)cc3C)cc2O)c(C)c1`, the growth was 25.8%. As for `Fc1cc2[nH]ncc2c2c3c(c(-c4cn[nH]c4)nc12)CCCC3`, the growth is 15.4%. The result for `O=C(CCN1CCCCC1)c1ccc(Cl)cc1` reads 118%; that for `CCOC(=O)C1=C(C(=O)c2ccc(Br)cc2)C(c2ccc(Br)cc2)NC(=S)N1` (configuration not stated), 106%; that for `Cn1cc(-c2noc(-c3cn(C)c4ncc(F)cc34)n2)c2cc(Cl)ccc21`, 77.2%. Take `O=[N+]([O-])c1cc([N+](=O)[O-])c(NN=C(c2ccc(O)cc2)c2ccc(O)cc2)cc1Cl`: the growth was 101%. In the case of `NNC(=O)c1ccc(C(=O)NN)cc1` it was 112%; in that of `CN(C)CCOc1ccc(/C(=C(/CCCl)c2ccccc2)c2ccccc2)cc1`, 1.34% (active); in that of `CC(=O)Nc1ccc2nc3ccc(NC(C)=O)cc3[n+](-c3ccccc3)c2c1`, 57.1%. With `COc1ccc(/C=C(/C(=O)c2ccc(Cl)cc2)C(=O)C(F)(F)F)cc1`, the growth was 92.1%. `COc1cc2c(c(OC)c1)C1c3cc(OC)ccc3NC(=O)N1CC2` (configuration not stated): the growth was 30.8%.

As for `COc1ccc(C=C2c3ccccc3-c3ccccc32)cc1`, the growth is 18.8%. Regarding `O=S(=O)(c1ccc(N/N=C\c2ccccc2Cl)cc1)c1ccc(N/N=C/c2ccccc2Cl)cc1`, the growth is 86.1%.

As for `CSc1nc(N)c(N=Nc2ccc(S(=O)(=O)Nc3nnc(C)s3)cc2)c(=O)[nH]1`, the growth was 138%. `C=C(C)[C@@H]1CC[C@]2(C)[C@H](CC=C3[C@@H]4[C@@H](C)[C@H](C)CC[C@]4(C(N)=O)CC[C@]32C)[C@@]1(C)CCC#N`: the growth is 7.42% [100 µM] (active). Regarding `CCOC(=O)CC(c1ccccc1)C(C#N)c1ccccc1` (configuration not stated), the growth is 108%. The result for `Clc1ccc(/C=N/Nc2nc3ccccc3s2)c(Cl)c1` reads 91%. Regarding `CC1(C)CC[C@]2(C(=O)O)CC[C@]3(C)[C@H](CC[C@@H]4[C@@]5(C)CCC(=O)C(C)(C)[C@@H]5CC[C@]43C)[C@H]2[C@H]1OC(=O)C(F)(F)F`, the growth was 1.66% [100 µM] (active).
